Records with an inconclusive call do not appear. The source made the active and inactive calls. Unless noted, calls come from the whole dose curve; as a rule, active = well fitted curve in the direction sought with a large enough effect; inconclusive = small, poorly fitted or top-dose-only effect, or another doubt; inactive = no such curve, though single readings can be large; an effect the other way counts as inactive or inconclusive.
What was measured:
[1] = Primary qHTS for inhibitors of nuclear receptor binding SET domain protein 2 (NSD2) in an isogenic RCH-ACV NSD2 p.E1099K mutant (9B) (AID 1645876); details: RCH-ACV NSD2 E1099K (9B) viability, CellTiter-Glo, 72 h; series mostly up to 44.9 µM; note: potency is the fitted concentration of half-maximal effect; nearly all actives have a fitted effect of over 70% in size
[2] = molecular target: Catechol O-methyltransferase (Homo sapiens) (UniProt P21964); assay: Confirmatory Screen for Target Class Profiling of Small Molecule Inhibitors of Methyltransferases (AID 1745852); details: MTase-Glo luminescence, SAH detection, recombinant enzyme; measured here: COMT max response; stronger effect = lower value; for activity change, negative = inhibition: % is set by controls: 0 for no effect and ±100 for the full control effect
[3] = molecular target: Guanidinoacetate N-methyltransferase (Homo sapiens) (UniProt Q14353); assay: as above; details: MTase-Glo luminescence, SAH detection, recombinant enzyme; activity change, negative = inhibition: at 57.3 µM (top of the series) unless noted; series mostly up to 57.3 µM
[4] = molecular target: Nicotinamide N-methyltransferase (Homo sapiens) (UniProt P40261); assay: as above; details: MTase-Glo luminescence, SAH detection, recombinant enzyme; measured here: NNMT max response; stronger effect = lower value
[5] = molecular target: Phenylethanolamine N-methyltransferase (Homo sapiens) (UniProt P11086); assay: as above; details: MTase-Glo luminescence, SAH detection, recombinant enzyme; measured here: PNMT max response; stronger effect = lower value
[6] = Primary qHTS for inhibitors of nuclear receptor binding SET domain protein 2 (NSD2) in an RCH-ACV wild type WT cells (2C) (AID 1645877); details: RCH-ACV (leukaemia line) NSD2 WT (2C) viability, CellTiter-Glo, 72 h; series mostly up to 44.9 µM; note: nearly all actives have a fitted effect of over 70% in size; note: potency is the fitted concentration of half-maximal effect
[7] = NCATS anti-infectives library activity on the primary C. elegans qHTS viability assay (AID 1745855; calls by dose curve); details: C. elegans worm area imaging, day 7; series mostly up to 41.8 µM
Outline: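 Titration-based screen in worms: eggs hatched overnight in M9, L1 larvae fed TOP10 capsules in S medium with compound, incubated 21 °C for 7 days; fluorescent objects gated by size and intensity at days 0, 3 and 7.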

Chain of Nicotinamide N-methyltransferase (Homo sapiens) (P40261 whole entry, looked up): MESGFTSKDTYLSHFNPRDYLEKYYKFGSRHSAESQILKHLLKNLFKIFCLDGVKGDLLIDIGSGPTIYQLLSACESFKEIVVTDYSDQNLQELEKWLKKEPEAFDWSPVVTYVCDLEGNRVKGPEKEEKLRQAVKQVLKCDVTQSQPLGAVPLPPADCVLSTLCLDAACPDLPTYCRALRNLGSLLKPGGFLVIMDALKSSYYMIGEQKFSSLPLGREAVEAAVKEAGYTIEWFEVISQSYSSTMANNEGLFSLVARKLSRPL
Chain of Catechol O-methyltransferase (Homo sapiens) (P21964 whole entry, looked up): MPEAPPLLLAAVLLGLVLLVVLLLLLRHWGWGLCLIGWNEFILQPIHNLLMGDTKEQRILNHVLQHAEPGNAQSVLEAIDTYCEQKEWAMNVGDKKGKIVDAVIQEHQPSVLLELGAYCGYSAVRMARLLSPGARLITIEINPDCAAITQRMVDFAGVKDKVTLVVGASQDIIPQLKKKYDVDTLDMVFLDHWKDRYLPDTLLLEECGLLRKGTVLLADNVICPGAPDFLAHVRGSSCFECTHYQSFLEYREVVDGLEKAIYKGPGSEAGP
Chain of Phenylethanolamine N-methyltransferase (Homo sapiens) (P11086 whole entry, looked up, the tested form may be a part): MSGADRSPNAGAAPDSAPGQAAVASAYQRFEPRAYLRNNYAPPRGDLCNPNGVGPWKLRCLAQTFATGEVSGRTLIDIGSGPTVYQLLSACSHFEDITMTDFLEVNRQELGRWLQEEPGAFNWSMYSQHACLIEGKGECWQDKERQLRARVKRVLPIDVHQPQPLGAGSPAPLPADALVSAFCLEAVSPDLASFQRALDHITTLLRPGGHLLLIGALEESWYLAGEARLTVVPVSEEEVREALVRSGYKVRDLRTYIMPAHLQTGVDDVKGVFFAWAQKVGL

For `C=C1C(=O)OC2C1CCC1(C)C(O)CCC(=C)C21` (configuration not stated), the Potency [1] was 18.3 µM (active), the activity [2] was -62.8% and the activity change, negative = inhibition [3] was -2.15%. For the same molecule, the activity [4] was 1.08% and the activity [5] was -1.43%.

For `CC1CCC(=O)CC(SCC(O)C(=O)O)CCC(=O)O1` (configuration not stated), the Potency [6] was “inactive”.

For `C=C1/C(=C/C=C2\CCC[C@]3(C)[C@@H]([C@H](C)/C=C/[C@@H](C)C(C)C)CC[C@@H]23)C[C@@H](O)C[C@@H]1O`, the Potency [6] was 14.5 µM (active).

For `CC(C)C[C@H](CO)Nc1nc(S[C@@H](C)c2ccccc2)nc2nc(N)sc12`, the Potency [1] was 26.3 µM (active), the activity [2] was -3.51% and the activity change, negative = inhibition [3] was 1.87%. It also gave an activity [4] of -40.8% and an activity [5] of -2.5%.

In the case of `C/C=C(/C=C(C)/C=C/C=C/C=C(\C)C(=O)C12OC1C(O)(CCO)NC2=O)C(=O)OC` (configuration not stated), the Potency [6] is reported as 7.96 µM (active).

In the case of `COC1=CC(=O)O/C1=C(/OC)[C@@H]1O[C@H]1c1ccccc1`, the Potency [6] is reported as 18.3 µM (active).

In the case of `COc1ccccc1C(=O)Nc1cc2c(cc1N1CCCC1)n(C)c(=O)n2C`, the Potency [6] is reported as 23.5 µM (active).

With `COc1c2c(c(C)c3c1C(=O)OC3)O[C@@]1(C)C[C@@H](OC(C)=O)[C@]34O[C@](OC)(CC[C@]3(C)[C@H]1C2)OC4(C)C` the activity [2] was -8.48%, the activity change, negative = inhibition [3] was 2.06% [at 29.8 µM] and the activity [4] was -50.2%. It also gave an activity [5] of -7.63%.

In the case of `Cn1nc(C(C)(C)C)cc1C(=O)N[C@@H](Cc1cccc(Cl)c1)C(=O)NCC#N`, the Potency [7] is reported as “inactive”.

With `CC(=O)c1c(C)cc2cccc(O)c2c1O[C@@H]1O[C@H](CO)[C@@H](O)[C@H](O)[C@H]1O` the Potency [6] was 12.7 µM (active).

With `CN1CCN(c2ccc(-c3cccc(CN4CCOCC4)c3)cc2NC(=O)c2c[nH]c(=O)cc2C(F)(F)F)CC1` the Potency [6] was “inactive”.
